Screens (PubChem BioAssay)
An excerpt weighted towards active compounds, which were near 4.6% of everything screened.
PfHsp90 set2: growth inhibition of PfHsp90-expressing yeast, primary screen, antimalarial PfHsp90 inhibitor project, S. cerevisiae, BacTiter-Glo luminescence, single point, set 2. BacTiter-Glo ATP, 48 h; yeast lacking PDR1 and PDR3 efflux regulators. inhibition, % at 9.4 µM. hit rate 0.32% among 310,000. AID 504621, 2011;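 active means every replicate shows inhibition above about 80%, whatever the replicate mean, limit read from the data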;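 further: 0% = DMSO neutral controls and 100% = 20 µM radicicol positive controls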
SKKanGAS inh: S. pyogenes SKKanGAS growth inhibitors in kanamycin, primary screen, streptokinase expression inhibitor project, SKKanGAS strain, BacTiter-Glo luminescence; 6 h; inhibition, % at 7.5 µM; hit rate 1.3% among 300,000; AID 1662, 2009;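 active means mean replicate score, as percent of positive control median, at least 50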;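 further: strain carries kanamycin resistance gene driven by streptokinase promoter and grows in 40 µg/ml kanamycin; loss of luminescence reflects streptokinase promoter inhibition or plain growth inhibition; 0% = median of DMSO wells and 100% = positive control at its reference dose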
NALP3 yeast inh: NALP3 inflammasome inhibitors in reconstituted yeast, primary screen, luminescence, uHTS. hit rate 0.39% among 330,000. Yeast reconstituted NLRP3/ASC/caspase-1, beta-gal luminescence, 24 h. inhibition, % at 10 µM;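 active means inhibition of 50% or more; inactive means inhibition below 50%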;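 further: plate controls were induced DMSO wells for no effect and uninduced yeast grown without galactose for full effect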
tim10-1 inh: growth inhibitors of tim10-1 mutant yeast, primary screen, luminescence, uHTS; AID 463190, 2010; inhibition, % at 20 µM; S. cerevisiae tim10-1 ts strain growth, BacTiter-Glo, 24 h; hit rate 2.2% among 330,000;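 active means inhibition of at least 40%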;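 further: mutant grown at 25 °C; 0% = DMSO wells with yeast and 100% = wells holding no yeast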
tim23-1 inh: growth inhibitors of tim23-1 mutant yeast, primary screen, luminescence, uHTS; hit rate 1.3% among 330,000; inhibition, % at 20 µM; S. cerevisiae tim23-1 growth, BacTiter-Glo luminescence, 24 h;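 active means growth inhibition of the mutant yeast at or above 50%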;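 further: temperature-sensitive mutant grown at 25 °C; plate controls were DMSO-treated mutant yeast for no effect and medium wells lacking yeast for full effect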
TIM10 inh: growth inhibitors of isogenic TIM10 control yeast, primary screen, counter-screen for tim10-1 yeast inhibitor project, luminescence, uHTS | hit rate 1.4% among 330,000 | inhibition, % at 10 µM | S. cerevisiae TIM10 strain growth, BacTiter-Glo luminescence, 24 h;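 active means inhibition of 40% or more at the single tested concentration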;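 further: wild-type TIM10 isogenic control strain grown at permissive 25 °C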
NALP3 yeast conf: NALP3 inhibitors retested in yeast, confirmation, luminescence, single concentration; shares compounds with NALP3 yeast inh; yeast expressing human NALP3; inhibition, % at 10 µM; hit rate 81% among 1,300; AID 435006, 2010; in the data active means inhibition above about 48%
Casp1-ASC yeast: CASP1-PYCARD signaling inhibition in yeast, confirmatory test, counterassay for NLRP3 inhibitor program, one-dose | inhibition, % at 10 µM | AID 488784, 2010 | shares compounds with NALP3 yeast inh | hit rate 66% among 1,000 | yeast expressing Caspase-1-ASC, luminescence counter screen
NALP3 yeast rt: NALP3 inhibitors in yeast, repeat test, confirmation, luminescence, single concentration, retest; shares compounds with NALP3 yeast inh; AID 488794, 2010; yeast expressing human NALP3, luminescence read-out; hit rate 53% among 1,000; inhibition, % at 10 µM
The depositor's hits bear a star. Unless noted, no stated cut-off is given here; in the data, active means inhibition above about 50%; inactive means the rest.

How did COCc1cc(SC2CCCCC2)nc(C)n1 do in these assays?
PfHsp90 set2: -14; SKKanGAS inh: -4; NALP3 yeast inh: 11; tim10-1 inh: 4; tim23-1 inh: 16; TIM10 inh: 0

How did O=C(/C=C/c1ccccc1)c1c[nH]c2ccccc12 do in these assays?
PfHsp90 set2: 26; SKKanGAS inh: -12; NALP3 yeast inh: 50*; tim10-1 inh: -60; tim23-1 inh: 16; TIM10 inh: -24; NALP3 yeast conf: 63*

What do the screens show for `COC(=O)C1C(=O)C2=C(CC1C)Nc1ccccc1NC2c1ccc(C)s1` (configuration not stated)?
PfHsp90 set2: -11; SKKanGAS inh: 5; NALP3 yeast inh: 0; tim10-1 inh: -1; tim23-1 inh: -2; TIM10 inh: -21

How did CC1CCCCN1S(=O)(=O)c1cnc(Cl)c(Br)c1 (configuration not stated) do in these assays?
PfHsp90 set2: 9; SKKanGAS inh: 0; NALP3 yeast inh: 55*; tim10-1 inh: -18; tim23-1 inh: 4; TIM10 inh: -56; NALP3 yeast conf: 54*

What do the screens show for `Cc1ccc(/C=C2\SC(=S)N(CC(=O)Nc3cccnc3)C2=O)cc1`?
PfHsp90 set2: 3; SKKanGAS inh: 3; NALP3 yeast inh: -5; tim10-1 inh: 1; tim23-1 inh: -17; TIM10 inh: -38

How did Cn1ncc2c(Nc3ccc(-c4ccccc4)cc3)ncnc21 do in these assays?
PfHsp90 set2: -7; SKKanGAS inh: 17; NALP3 yeast inh: 51*; tim10-1 inh: -22; tim23-1 inh: 45; TIM10 inh: 19; NALP3 yeast conf: 52*; Casp1-ASC yeast: 60*; NALP3 yeast rt: 54*

Results for NC(N)=N/N=C/c1ccccc1 ?
PfHsp90 set2: 10; SKKanGAS inh: -7; NALP3 yeast inh: -4; tim10-1 inh: -3; tim23-1 inh: 4; TIM10 inh: 11

How did Cn1c(=O)c(C(=O)NNC(=O)c2ccccc2F)c(O)c2ccccc21 do in these assays?
PfHsp90 set2: 13; SKKanGAS inh: 61*; NALP3 yeast inh: 64*; tim10-1 inh: -42; tim23-1 inh: 37; TIM10 inh: 11; NALP3 yeast conf: 82*; Casp1-ASC yeast: 45; NALP3 yeast rt: 54*

What do the screens show for `COc1cccc(C(c2sc3nc(C)nn3c2O)N2CCc3ccccc3C2)c1` (configuration not stated)?
PfHsp90 set2: -20; SKKanGAS inh: -2; NALP3 yeast inh: -2; tim10-1 inh: 16; tim23-1 inh: 26; TIM10 inh: 4

How did CCCN1CCCc2cc(CN)ccc21 do in these assays?
PfHsp90 set2: -9; SKKanGAS inh: -11; NALP3 yeast inh: 54*; tim10-1 inh: -2; tim23-1 inh: -4; TIM10 inh: -9; NALP3 yeast conf: 60*

Results for O=C1Nc2ccc(Br)cc2C1(O)c1ccc(F)cc1 (configuration not stated) ?
PfHsp90 set2: -12; SKKanGAS inh: -5; NALP3 yeast inh: 5; tim10-1 inh: 18; tim23-1 inh: 12; TIM10 inh: 3

How did Nc1cccc([N+](=O)[O-])c1 do in these assays?
PfHsp90 set2: -3; SKKanGAS inh: 10; NALP3 yeast inh: 15; tim10-1 inh: 10; tim23-1 inh: 8; TIM10 inh: 7

What do the screens show for `CCN1CCN(c2ccc(Cl)cc2NC(=O)c2ccc(-n3nc(C)cc3C)cc2)CC1`?
PfHsp90 set2: 1; NALP3 yeast inh: 51*; tim10-1 inh: 9; tim23-1 inh: 16; TIM10 inh: 1; NALP3 yeast conf: 44; Casp1-ASC yeast: 39; NALP3 yeast rt: 32

How did O=C(O)c1ccc(-c2nc(-c3ccccc3)cs2)cc1 do in these assays?
PfHsp90 set2: -15; SKKanGAS inh: 7; NALP3 yeast inh: 24; tim10-1 inh: 27; tim23-1 inh: 9; TIM10 inh: 11

What do the screens show for `CSc1nc2ccc(NC(=O)c3ccco3)cc2s1`?
PfHsp90 set2: 13; SKKanGAS inh: 4; NALP3 yeast inh: 51*; tim10-1 inh: -71; tim23-1 inh: 21; TIM10 inh: -38; NALP3 yeast conf: 58*; Casp1-ASC yeast: 56*; NALP3 yeast rt: 54*

Results for Clc1nnc(N/N=C/c2ccccc2)c2ccccc12 ?
PfHsp90 set2: -7; SKKanGAS inh: -4; NALP3 yeast inh: 60*; tim10-1 inh: 21; tim23-1 inh: 10; TIM10 inh: 16; NALP3 yeast conf: 71*; Casp1-ASC yeast: 49; NALP3 yeast rt: 34

What do the screens show for `COc1ccc(-c2nnc(SCc3cccc(C#N)c3)o2)cc1`?
PfHsp90 set2: 3; SKKanGAS inh: -6; NALP3 yeast inh: 54*; tim10-1 inh: -24; tim23-1 inh: 21; TIM10 inh: 8; NALP3 yeast conf: 37

Results for CSc1nc2ccc(S(=O)(=O)N3CCCCC3)cc2s1 ?
SKKanGAS inh: 0; NALP3 yeast inh: 63*; tim10-1 inh: -7; tim23-1 inh: 9; TIM10 inh: -5; NALP3 yeast conf: 82*; Casp1-ASC yeast: 48; NALP3 yeast rt: 26

Results for CC1(c2ccccc2Cl)NC(=O)N(CC(=O)c2ccc3c(c2)OCO3)C1=O (configuration not stated) ?
SKKanGAS inh: 1; NALP3 yeast inh: 20; tim10-1 inh: 6; tim23-1 inh: 1; TIM10 inh: -1

What do the screens show for `C=CCn1c(O)c(N=NC(=O)OCC)c2ccccc21`?
PfHsp90 set2: 3; SKKanGAS inh: -17; NALP3 yeast inh: 2; tim10-1 inh: 18; tim23-1 inh: 12; TIM10 inh: -4

How did COc1c(C)cc(S(=O)(=O)NCCN2CCOCC2)c(C)c1C do in these assays?
PfHsp90 set2: -33; SKKanGAS inh: 13; NALP3 yeast inh: 6; tim10-1 inh: 2; tim23-1 inh: 7; TIM10 inh: -4

What do the screens show for `O=C(Nc1ccccc1)C(=O)c1c[nH]c2ccccc12`?
PfHsp90 set2: 10; SKKanGAS inh: -14; NALP3 yeast inh: 58*; tim10-1 inh: -27; tim23-1 inh: -4; TIM10 inh: -21; NALP3 yeast conf: 75*; Casp1-ASC yeast: 42; NALP3 yeast rt: 50

Results for CCSc1oc(-c2ccco2)nc1S(=O)(=O)c1ccc(C)cc1 ?
PfHsp90 set2: 19; SKKanGAS inh: -2; NALP3 yeast inh: 52*; tim10-1 inh: -4; tim23-1 inh: 25; TIM10 inh: -13; NALP3 yeast conf: 50*; Casp1-ASC yeast: 50*; NALP3 yeast rt: 46
